Holding throughout (format): functional
Assay [1] deals with Solute carrier family 2, facilitated glucose transporter member 1 (Homo sapiens) (UniProt P11166). Description: ST_JUDE_LEISH: Cytotoxicity at 2uM final concentration against transgenic Leishmania Mexicana promastigotes LmGLUT1 that are glucose transport deficient and complemented with the human glucose transporter GLUT1. Activity is measured by DNA content using SYBR green in vitro.

The target in assay [2] is Hexose transporter 1 (Plasmodium falciparum) (UniProt O97467). Description: ST_JUDE_LEISH: Cytotoxicity at 2uM final concentration against transgenic Leishmania Mexicana promastigotes LmPfHT that are glucose transport deficient and complemented with the Plasmodium falciparum hexose transporter. Activity is measured by DNA content using SYBR green in vitro.
Assay [3] concerns the target Glucose transporter (Leishmania mexicana) (UniProt O61059). Description: ST_JUDE_LEISH: Cytotoxicity at 2uM final concentration against transgenic Leishmania Mexicana promastigotes LmGT2 that are glucose transport deficient and complemented with the L. Mexicana glucose transporter 2. Activity is measured by DNA content using SYBR green in vitro.

The values below come from ChEMBL document CHEMBL3433997, “St. Jude Leishmania screening dataset” (2016).

Solute carrier family 2, facilitated glucose transporter member 1 (Homo sapiens), sequence (P11166 whole entry): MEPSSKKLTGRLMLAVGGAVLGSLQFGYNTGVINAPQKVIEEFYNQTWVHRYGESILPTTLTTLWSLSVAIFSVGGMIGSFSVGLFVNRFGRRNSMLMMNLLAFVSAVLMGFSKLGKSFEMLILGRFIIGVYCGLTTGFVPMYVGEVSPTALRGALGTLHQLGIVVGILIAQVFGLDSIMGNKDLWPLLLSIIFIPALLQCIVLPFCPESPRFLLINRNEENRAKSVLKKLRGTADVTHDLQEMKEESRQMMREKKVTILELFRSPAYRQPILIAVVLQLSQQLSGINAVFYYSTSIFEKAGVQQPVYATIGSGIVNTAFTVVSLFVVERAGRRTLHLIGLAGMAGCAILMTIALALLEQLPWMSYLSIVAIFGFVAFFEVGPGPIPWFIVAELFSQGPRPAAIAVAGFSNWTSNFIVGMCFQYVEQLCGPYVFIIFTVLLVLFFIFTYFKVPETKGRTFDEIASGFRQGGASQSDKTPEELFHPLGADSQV

On to `CC(C)c1cn2c3c(cc(C(=O)N[C@@H](Cc4ccccc4)[C@H](O)CNC4CCOCC4)cc13)N(C)S(=O)(=O)CC2`, for which the values for the inhibition in assay [1], in assay [2] and in assay [3] were 3.12%, 2.83% and 3.22%, respectively.
On the same counts, the results for `CCCCOc1cc(C)nc2ccc(NC(=O)COCC(=O)Nc3ccc4nc(C)cc(OCCCC)c4c3)cc12` are 14.9%, 13.7% and 11.2%.
In the case of `O=C(/C=C/c1ccc(Cl)c(Cl)c1)NCCCCCN1CCC(NC(=O)Nc2ccc(Cl)c(Cl)c2)CC1`, the inhibition in assay [1] was 1.02%; in assay [2] it was -0.03%; in assay [3] it was 0.09%.
The corresponding values for `Nc1nccc2ccc(-c3cccc(OCc4ccccc4)c3)cc12` are 1.85%, 2.5% and -2.03%.
On the same counts, the results for `Cc1cccc(CN2CCC(CNC(=O)c3cc4c(-c5ccccc5F)nn(C)c4s3)CC2)c1` are 4.22%, 3.22% and 2.82%.
On the same counts, the results for `O=C(/C=C/c1ccc(Cl)cc1)NCCCCCN1CCCN(C(=O)Nc2cccc(Cl)c2)CC1` are -2.75%, -1.85% and -1.25%.
Consider `CN1CCC(N2CCN(Cc3ccc(-c4cccc(-c5nc6cc(F)ccc6[nH]5)c4)cc3)CC2)CC1`, for which the inhibition was determined as 2.39% in assay [1], 2.13% in assay [2] and 2.94% in assay [3].
For `CC1(CCCCN2CCC(c3c[nH]c4cnccc34)CC2)C(=O)Nc2cccc(Cl)c21` (stereo not given), the figures for the inhibition in assay [1], in assay [2] and in assay [3] were 0.37%, 0.54% and 1.21%, respectively.
The corresponding values for `Cc1csc2nc(-c3ccccn3)nc(Nc3ccc4ncsc4c3)c12` are 0.73%, 2.13% and 0.95%.
On the same counts, the results for `CN(C)c1cc(NC(=O)Nc2ccccc2)c2ccccc2n1` are 2.21%, 5.06% and 2.82%.
`CNC(=O)c1c(NC(=O)c2cccs2)sc2c1CCCC2`: the inhibition in assay [1] came out at 1.2%; in assay [2], 1.4%; in assay [3] it was 1.44%.
As for `Cc1ccc(Nc2nc(C)cc(NC3CCN(C)CC3)n2)cc1`, the inhibition came out at 1.14% in assay [1], 3.12% in assay [2] and 5.43% in assay [3].
On the same counts, the results for `O=S(=O)(Nc1cccc(CCN2CCCCC2CCN2CCCC2)c1)c1ccc(Oc2ccccc2)cc1` (stereo not given) are -2.34%, 1.13% and -1.81%.
Take `COc1ccc2nccc([C@@H](O)CN3CCC(NCc4cc5ccccc5nc4O)CC3)c2c1`: the inhibition was 1.8% in assay [1], 1.94% in assay [2] and 2% in assay [3].
The corresponding values for `COc1cccc(NC(=O)Nc2cc(-c3ccc4[nH]ncc4c3)cc3c2CNC3=O)c1` are 2.19%, 2.02% and 1.68%.
On the same counts, the results for `COc1cc(C(=O)N2CCOC(CCN3CCC[C@H]3C(=O)Nc3ccccc3)(c3ccc(Cl)c(Cl)c3)C2)cc(OC)c1OC` (stereo not given in full) are 6.58%, 5.14% and 2.89%.
On the same counts, the results for `CCNc1cc(C(=O)N[C@@H](Cc2ccc(F)c(F)c2)[C@H](O)CNC2CCCCC2)cc(N2CCCCS2(=O)=O)c1` are 1.98%, 0.24% and 0.91%.
On to `N#Cc1cccc(NC(=O)Nc2ccc3c(c2)CN(Cc2c[nH]c4ncccc24)C3)c1`, for which the inhibition amounted to 6.66% in assay [1], 7.47% in assay [2] and 3.37% in assay [3].
On the same counts, the results for `Nc1nc2c(ncn2COC(COCc2ccccc2)COCc2ccccc2)c(=O)[nH]1.Nc1nc2ncn(COC(COCc3ccccc3)COCc3ccccc3)c2c(=O)[nH]1` are -0.7%, -2% and -0.45%.
Take `CC1(C)Cc2c(oc3ncn(CCn4cnc5oc6c(c5c4=N)CC(C)(C)SC6)c(=N)c23)CS1`: the figures for the inhibition in assay [1], in assay [2] and in assay [3] were -0.76%, 0.58% and -0.4%, respectively.
The corresponding values for `CN1CCCN(Cc2ccc(-c3cccc(NC(=O)c4ccc(C#N)cc4)c3)cc2)CC1` are 1.03%, 4.1% and -1.1%.
The corresponding values for `O=C(N1CCN(c2ccc(C(F)(F)F)cc2[N+](=O)[O-])CC1)C(Cl)(Cl)Cl` are 3.26%, 3.64% and 1.86%.
On the same counts, the results for `CCOC(=O)NC1=NC(=N)N(OCCCOc2cc(Cl)c(Cl)cc2Cl)C(C)(C)N1` are -0.21%, -0.15% and 1.91%.
On to `N#CC(c1ccc(F)cc1)c1ccc2c(C(F)(F)F)cc(C(F)(F)F)nc2n1` (stereo not given), for which the inhibition in assay [1] is 3.66%; in assay [2] it was 4.6%; in assay [3], 1.81%.
The corresponding values for `CCOc1cc(C)c(C2CCN(CCCCNC(=O)c3ccc(NC(=O)c4ccc(Cl)cc4)cc3)CC2)cc1C` are -0.49%, -0.72% and -0.67%.
Turning to `Cc1nc(N)nc(N)c1-c1ccc(Cl)cc1`, the inhibition was found to be 3.05% in assay [1], 2.21% in assay [2] and 2.37% in assay [3].
With `C[C@H](NC(=O)c1c(CN2CCN(C(=O)C(C)(C)C)CC2)c(-c2cccs2)nc2ccccc12)C1CCCCC1`, the results for the inhibition in assay [1], in assay [2] and in assay [3] were 6.07%, 5.13% and 2.24%, respectively.
On to `COc1ccc(CNCCCCCCNCc2ccc(OC)c3ccccc23)c2ccccc12`, for which the inhibition in assay [1] was determined as 59.7%; in assay [2] it was 97.2%; in assay [3], 103%.
On the same counts, the results for `O=C(Nc1ccc(-c2ccccc2)s1)N[C@H]1CCN(Cc2ccc(OCCCN3CCCCC3)cc2)C1` are 0.93%, 1.34% and 2.81%.
In the case of `CCCCCCn1c(Sc2ccc(C#N)c([N+](=O)[O-])c2)nnc1-c1ccccc1`, the results for the inhibition in assay [1], in assay [2] and in assay [3] were 8.64%, 11.1% and 6.76%, respectively.
As for `Cc1cc(Oc2cc(NC(=O)c3sc4ncn(Cc5ccccc5F)c(=O)c4c3C)cc([N+](=O)[O-])c2)ccc1Cl`, the results for the inhibition in assay [1], in assay [2] and in assay [3] were 1.2%, 1.84% and 1.68%, respectively.
The corresponding values for `c1ccc(-c2ccc(CNCc3ccc(-c4cccc(-c5nc6ccccc6[nH]5)c4)cc3)s2)nc1` are 1.04%, 2.78% and 0.61%.
On the same counts, the results for `CCc1c(CCNCC/C=C/CCNCCc2ccc(OC)c(OC)c2CC)ccc(OC)c1OC` are 0.84%, 1.33% and -1.26%.
The corresponding values for `NC(=O)c1ccsc1NC(=O)CNC(c1ccccc1)c1ccc(Cl)cc1` (stereo not given) are 6.13%, 2.82% and 1.74%.
With `CC(Oc1ccc(Cl)cc1)C(=O)Nc1cc(C(F)(F)F)ccc1N1CCOCC1` (stereo not given), the inhibition in assay [1] is 8.02%; in assay [2], 10.4%; in assay [3] it was 6.86%.
